Measurements taken from PubChem BioAssay (EPA / NIEHS).
Where “and” joins values, the source holds several entries; their conditions need not be identical. Equal entries are not always repeated. Inconclusive results are not listed. Some structures have more than one record in an assay (separate samples or runs), and their calls can disagree. Calls of active or inactive are those of the source. The calls were made as follows, unless noted: active = hit-call score of the fitted dose curve at least 0.9, where 1 is the maximum; inconclusive = response in the unintended direction; inactive = score below 0.9.

Tests used:
[1] = molecular target: human Peroxisome Proliferator-activated Receptor alpha (PPARa), PPARA (gene 5465) (UniProt Q07869); assay: ATG_PPARa_TRANS: Attagene TRANS-FACTORIAL HepG2 Assay for human Peroxisome Proliferator-activated Receptor alpha (PPARa) (AID 2283001)
Sequence of human Peroxisome Proliferator-activated Receptor alpha (PPARa), PPARA (gene 5465) (Q07869 whole entry, looked up): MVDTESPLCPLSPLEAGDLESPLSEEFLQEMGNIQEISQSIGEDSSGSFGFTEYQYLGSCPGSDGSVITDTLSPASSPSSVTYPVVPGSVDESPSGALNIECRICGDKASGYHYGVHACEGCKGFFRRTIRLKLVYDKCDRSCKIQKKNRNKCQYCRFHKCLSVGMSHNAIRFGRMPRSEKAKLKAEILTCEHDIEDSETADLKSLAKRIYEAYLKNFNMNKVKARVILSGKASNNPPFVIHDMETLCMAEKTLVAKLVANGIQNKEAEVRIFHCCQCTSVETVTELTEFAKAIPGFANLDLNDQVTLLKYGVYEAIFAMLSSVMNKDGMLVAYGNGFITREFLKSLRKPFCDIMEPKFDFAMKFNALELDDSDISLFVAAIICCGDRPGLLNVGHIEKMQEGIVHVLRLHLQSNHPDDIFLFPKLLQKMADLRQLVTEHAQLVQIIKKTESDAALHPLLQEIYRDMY
How it was run: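 Cells (HepG2) are transfected with multiple reporter transcription units, exposed to chemical for 24 h, then total RNA is reverse-transcribed and amplified. Labelled products are quantified by capillary electrophoresis; induction is referenced to DMSO.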

[2] = molecular target: human Peroxisome Proliferator-activated Receptor delta (PPARd), PPARD (gene 5467) (UniProt Q03181); assay: ATG_PPARd_TRANS: Attagene TRANS-FACTORIAL HepG2 Assay for human Peroxisome Proliferator-activated Receptor delta (PPARd) (AID 2283002)
Sequence of human Peroxisome Proliferator-activated Receptor delta (PPARd), PPARD (gene 5467) (Q03181 whole entry, looked up, the tested form may be a part): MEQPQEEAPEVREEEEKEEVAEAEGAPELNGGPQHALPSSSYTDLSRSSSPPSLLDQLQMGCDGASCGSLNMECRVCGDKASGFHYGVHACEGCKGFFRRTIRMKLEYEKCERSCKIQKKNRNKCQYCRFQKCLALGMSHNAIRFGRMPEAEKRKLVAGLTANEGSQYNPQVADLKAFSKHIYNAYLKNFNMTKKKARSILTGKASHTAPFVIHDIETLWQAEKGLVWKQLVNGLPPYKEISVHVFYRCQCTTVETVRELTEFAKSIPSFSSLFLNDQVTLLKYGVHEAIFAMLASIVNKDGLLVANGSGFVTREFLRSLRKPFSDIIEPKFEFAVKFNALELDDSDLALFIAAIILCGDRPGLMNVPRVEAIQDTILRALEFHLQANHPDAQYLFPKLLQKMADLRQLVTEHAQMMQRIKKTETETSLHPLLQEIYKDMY
How it was run: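 Multiplexed trans-activation format: HepG2 liver cells expressing exogenous NR-Gal4 chimeras and GAL4-UAS reporters were exposed for 24 h. Reporter mRNA was detected by RT-PCR with capillary electrophoresis fluorescence; activity fitted as gain of signal relative to DMSO.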

[3] = read-out: Intercellular Adhesion Molecule 1 (ICAM1), ICAM1 (gene 3383); assay: BSK_3C_ICAM1: BioMAP Diversity Plus: 3C Assay for Intercellular Adhesion Molecule 1 (ICAM1) Biomarker Activity (AID 2283003; active = hit-call score of the fitted dose curve at least 0.9, where 1 is the maximum; inactive = score below 0.9); conditions: primary human endothelial cells (HUVEC); actives raise or lower the signal
How it was run: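 ELISA readout of ICAM1 in human umbilical vein endothelial cells in the 3C system, taken 24 h post-dose. Gain or loss of signal versus DMSO was fitted in both directions, with SRB total-protein staining run in parallel.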

[4] = molecular target: human Retinoic Acid Receptor beta (RARb), RARB (gene 5915) (UniProt P10826); assay: ATG_RARb_TRANS: Attagene TRANS-FACTORIAL HepG2 Assay for human Retinoic Acid Receptor beta (AID 2283004)
Sequence of human Retinoic Acid Receptor beta (RARb), RARB (gene 5915) (P10826 whole entry, looked up, the tested form may be a part): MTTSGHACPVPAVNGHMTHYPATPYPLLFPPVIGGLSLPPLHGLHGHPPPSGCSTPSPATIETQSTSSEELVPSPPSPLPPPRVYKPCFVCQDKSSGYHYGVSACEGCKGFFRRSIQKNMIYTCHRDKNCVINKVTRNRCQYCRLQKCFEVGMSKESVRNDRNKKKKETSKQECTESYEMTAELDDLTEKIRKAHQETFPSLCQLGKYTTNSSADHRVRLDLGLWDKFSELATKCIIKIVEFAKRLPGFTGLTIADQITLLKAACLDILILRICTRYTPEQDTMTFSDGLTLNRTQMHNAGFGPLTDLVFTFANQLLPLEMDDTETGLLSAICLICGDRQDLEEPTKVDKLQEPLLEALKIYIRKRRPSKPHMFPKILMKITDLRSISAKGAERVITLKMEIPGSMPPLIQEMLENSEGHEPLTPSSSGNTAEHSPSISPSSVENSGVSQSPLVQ
How it was run: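 HepG2, transient MRTU transfection, NR–Gal4 chimera, 24 h treatment; RT-PCR plus CE fluorescence detection of reporter mRNA; gain of signal vs DMSO.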

[5] = molecular target: Retinoic acid receptor alpha (Homo sapiens) (UniProt P10276); assay: ATG_RARa_TRANS: Attagene TRANS-FACTORIAL HepG2 Assay for human Retinoic Acid Receptor alpha (RARa) (AID 2283005)
Sequence of Retinoic acid receptor alpha (Homo sapiens) (P10276 whole entry, looked up, the tested form may be a part): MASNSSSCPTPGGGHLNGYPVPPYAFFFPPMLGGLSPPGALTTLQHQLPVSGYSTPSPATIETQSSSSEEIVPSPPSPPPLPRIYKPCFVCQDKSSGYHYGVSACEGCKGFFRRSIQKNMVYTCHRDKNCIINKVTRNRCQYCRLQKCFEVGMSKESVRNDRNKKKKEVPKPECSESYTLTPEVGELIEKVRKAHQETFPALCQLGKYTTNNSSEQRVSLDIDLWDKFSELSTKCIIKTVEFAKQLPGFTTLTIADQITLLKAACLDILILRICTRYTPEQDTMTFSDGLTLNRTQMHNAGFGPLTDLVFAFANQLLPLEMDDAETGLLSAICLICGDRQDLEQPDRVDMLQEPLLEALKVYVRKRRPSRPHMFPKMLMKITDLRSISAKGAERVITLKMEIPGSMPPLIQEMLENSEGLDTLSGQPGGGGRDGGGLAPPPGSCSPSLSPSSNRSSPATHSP
How it was run: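 HepG2 cells transiently transfected with multiple reporter units expressing chimeric RARα-GAL4 fusion, with GAL4-UAS-driven reporters. After 24 h compound exposure, reporter mRNA induction quantified by RT-PCR and capillary electrophoresis with fluorescent labeling; gain-of-signal fitted relative to DMSO control.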

[6] = BSK_3C_Proliferation: Cell Proliferation Assessment in the BioMAP Diversity Plus: 3C Assay (AID 2283006; active = hit-call score of the fitted dose curve at least 0.9, where 1 is the maximum; inactive = score below 0.9;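 as to AC50: potency may reflect either rise or fall in cell number versus DMSO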); conditions: primary human endothelial cells (HUVEC)
How it was run: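 Proliferation as total protein: sulforhodamine B (0.1%) stain of TCA-fixed subconfluent human umbilical vein endothelial cells, absorbance 560 nm, 48 h after dosing. Activity fitted in both directions against DMSO baseline.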

[7] = molecular target: human RAR-related Orphan Receptor beta (RORb), RORB (gene 6096) (UniProt Q92753); assay: ATG_RORb_TRANS: Attagene TRANS-FACTORIAL HepG2 Assay for human RAR-related Orphan Receptor beta (RORb) (AID 2283010);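 as to AC50: potency for increased reporter mRNA meaning activation of RORb-Gal4 chimera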
Sequence of human RAR-related Orphan Receptor beta (RORb), RORB (gene 6096) (Q92753 whole entry, looked up, the tested form may be a part): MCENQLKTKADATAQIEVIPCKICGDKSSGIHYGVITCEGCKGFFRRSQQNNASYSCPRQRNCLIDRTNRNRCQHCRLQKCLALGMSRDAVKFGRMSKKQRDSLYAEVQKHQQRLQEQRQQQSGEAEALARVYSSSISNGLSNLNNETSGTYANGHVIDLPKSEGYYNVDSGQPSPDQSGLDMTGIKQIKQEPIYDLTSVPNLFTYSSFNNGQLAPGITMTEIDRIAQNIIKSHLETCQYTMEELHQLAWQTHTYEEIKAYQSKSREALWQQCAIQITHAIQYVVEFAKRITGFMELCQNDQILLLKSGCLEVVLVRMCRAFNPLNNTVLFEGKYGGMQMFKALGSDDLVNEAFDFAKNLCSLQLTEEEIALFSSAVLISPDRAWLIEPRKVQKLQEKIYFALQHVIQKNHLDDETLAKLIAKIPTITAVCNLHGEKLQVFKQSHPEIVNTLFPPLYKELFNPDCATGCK
How it was run: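 Read-out is reporter mRNA induction, quantified by RT-PCR with fluorescent capillary electrophoresis, 24 h post-dose in transiently transfected HepG2 expressing exogenous NR-Gal4 chimera. Activity fitted upward versus DMSO.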

[8] = molecular target: Peroxisome proliferator-activated receptor gamma (Homo sapiens) (UniProt P37231); assay: ATG_PPARg_TRANS: Attagene TRANS-FACTORIAL HepG2 Assay for human Peroxisome Proliferator-activated Receptor-gamma (PPARg) (AID 2283007)
Sequence of Peroxisome proliferator-activated receptor gamma (Homo sapiens) (P37231 whole entry, looked up, the tested form may be a part): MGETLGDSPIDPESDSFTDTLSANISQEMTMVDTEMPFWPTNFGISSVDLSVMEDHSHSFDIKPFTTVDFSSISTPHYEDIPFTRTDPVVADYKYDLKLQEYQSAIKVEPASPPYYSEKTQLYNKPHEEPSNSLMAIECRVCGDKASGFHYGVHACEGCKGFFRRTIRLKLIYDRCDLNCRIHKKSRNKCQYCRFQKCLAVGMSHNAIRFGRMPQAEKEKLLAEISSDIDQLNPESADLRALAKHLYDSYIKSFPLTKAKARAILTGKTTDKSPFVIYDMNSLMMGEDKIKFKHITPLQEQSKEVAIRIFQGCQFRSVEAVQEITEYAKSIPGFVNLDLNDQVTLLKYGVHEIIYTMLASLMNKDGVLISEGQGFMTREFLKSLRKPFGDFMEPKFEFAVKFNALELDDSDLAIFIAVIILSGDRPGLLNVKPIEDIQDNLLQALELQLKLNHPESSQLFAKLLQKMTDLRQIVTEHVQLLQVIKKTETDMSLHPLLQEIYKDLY
How it was run: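 Transient transfection of HepG2 with GAL4-UAS-driven reporter units; chemical dosing 24 h; total RNA → oligo(dT) RT → PCR with reporter primers → 6-FAM primer extension → HpaI digest 2 h 37 C → capillary electrophoresis. Positive direction vs DMSO.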

[9] = molecular target: Nuclear receptor subfamily 1 group I member 2 (Homo sapiens) (UniProt O75469); assay: ATG_PXR_TRANS: Attagene TRANS-FACTORIAL HepG2 Assay for human Pregnane X Receptor (PXR) (AID 2283008)
Sequence of Nuclear receptor subfamily 1 group I member 2 (Homo sapiens) (O75469 whole entry, looked up, the tested form may be a part): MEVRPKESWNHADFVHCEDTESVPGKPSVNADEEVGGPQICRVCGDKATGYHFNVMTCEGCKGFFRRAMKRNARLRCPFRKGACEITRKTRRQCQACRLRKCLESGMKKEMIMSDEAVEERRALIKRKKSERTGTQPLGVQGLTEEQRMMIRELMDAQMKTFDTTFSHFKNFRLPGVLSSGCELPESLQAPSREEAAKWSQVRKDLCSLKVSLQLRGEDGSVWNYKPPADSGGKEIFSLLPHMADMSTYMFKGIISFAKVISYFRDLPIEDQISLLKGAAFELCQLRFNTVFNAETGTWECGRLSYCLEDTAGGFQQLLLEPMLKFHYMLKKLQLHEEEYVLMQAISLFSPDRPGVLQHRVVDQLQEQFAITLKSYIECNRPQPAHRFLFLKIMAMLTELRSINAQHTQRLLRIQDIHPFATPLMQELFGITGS
How it was run: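 Transactivation by exogenous PXR–GAL4 fusion measured as reporter transcript induction after 24 h compound treatment of transfected human HepG2 cells. Read-out via RT-PCR and capillary electrophoresis of labelled fragments, fitted upward relative to DMSO.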

[10] = molecular target: human Retinoic Acid Receptor gamma (RARg), RARG (gene 5916) (UniProt P13631); assay: ATG_RARg_TRANS: Attagene TRANS-FACTORIAL HepG2 Assay for human Retinoic Acid Receptor gamma (RARg) (AID 2283009)
Sequence of human Retinoic Acid Receptor gamma (RARg), RARG (gene 5916) (P13631 whole entry, looked up, the tested form may be a part): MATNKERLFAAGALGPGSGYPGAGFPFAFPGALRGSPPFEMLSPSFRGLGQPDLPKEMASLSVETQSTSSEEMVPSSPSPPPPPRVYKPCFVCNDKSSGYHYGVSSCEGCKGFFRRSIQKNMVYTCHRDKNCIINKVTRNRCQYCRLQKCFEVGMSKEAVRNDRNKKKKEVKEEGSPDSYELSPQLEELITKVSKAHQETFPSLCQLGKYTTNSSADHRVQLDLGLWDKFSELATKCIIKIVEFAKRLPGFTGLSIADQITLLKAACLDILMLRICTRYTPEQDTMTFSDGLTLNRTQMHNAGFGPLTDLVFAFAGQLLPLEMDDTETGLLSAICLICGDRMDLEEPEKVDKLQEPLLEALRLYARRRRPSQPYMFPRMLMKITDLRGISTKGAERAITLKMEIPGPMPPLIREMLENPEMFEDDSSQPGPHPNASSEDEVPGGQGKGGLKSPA
How it was run: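 Transactivation of exogenous RARg-Gal4 fusion measured as reporter transcript induction after 24 h in transfected HepG2 cells. RNA reverse-transcribed, amplified, fluorescently labeled and resolved by capillary electrophoresis; increase relative to DMSO.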

Measured: AC50

CCNc1nc(N)nc(Cl)n1
not listed: [8] | [9] | [10]
inactive: all other assays above

C=CCOC(Cn1ccnc1)c1ccc(Cl)cc1Cl (configuration not stated)
active: [6] 21.5 µM | [8] 71.7 µM
inactive: [1] | [2] | [9]

c1ccc(Nc2ccccc2)cc1
active: [8] 50 µM
not listed: [3] | [7] | [10]
inactive: all other assays above

O=C(c1ccc(O)cc1O)c1ccc(O)cc1O
active: [8] 49.1 µM [middle of 4 runs]
not listed: [3] | [5] | [9]
inactive: all other assays above

N#CSCSc1nc2ccccc2s1
active: [6] 824 nM and 2.52 µM | [8] 23.1 µM | [7] 12.3 µM
inactive: [1] | [2] | [8] | [10] | [7]

CCCCOC(=O)[C@@H](C)Oc1ccc(Oc2ccc(C(F)(F)F)cn2)cc1
not listed: [2]
inactive: all other assays above

C#CCOC(=O)[C@@H](C)Oc1ccc(Oc2ncc(Cl)cc2F)cc1
inactive: [1] | [2] | [6] | [8] | [10] | [7]

CCOC(=O)[C@H](C)Oc1ccc(Oc2nc3ccc(Cl)cc3o2)cc1
inactive: [5] | [6] | [8] | [9] | [10] | [7]

CCCN(CCC)c1c([N+](=O)[O-])cc(C(F)(F)F)c(N)c1[N+](=O)[O-]
active: [6] 13.2 µM | [9] 3.98 µM
inactive: [2] | [4] | [5] | [8] | [10]

CCCCC(CC)CN1C(=O)C2C3C=CC(C3)C2C1=O (configuration not stated)
inactive: [2]
active: [6] 31.2 µM | [8] 50 µM

O=C(O)c1ccccc1
inactive: [1] | [6] | [8] | [7]

COC(=O)c1ccccc1C(=O)O
inactive: [6] | [8] | [10]

O=C(c1ccccc1)C1CCCCC1
active: [8] 61.5 µM
inactive: [2] | [4] | [6] | [8] | [10]

CC1(C)C(C=C(Cl)Cl)C1C(=O)OCc1cccc(Oc2ccccc2)c1 (configuration not stated)
active: [6] 4.29 µM
inactive: [1] | [3] | [7]
